The campaign covered roughly 39,000 compounds. About 1,500 (3.8%) were called active. The list comes from a sample in which actives are over-represented; it also holds similar structures and randomly drawn compounds.

This experiment concerns HSkMC (human skeletal muscle cells). The experiment in a line: cytotoxicity call (relative viability < 0.9). The note with it: 10 µM.
On to `C[C@@H]1CN([C@@H](C)CO)C(=O)c2cc(NC(=O)Nc3ccc(C(F)(F)F)cc3)ccc2O[C@@H](C)CCCCO[C@@H]1CN(C)CC1CCCCC1`, for which the cytotoxicity call was “inactive”.

With `C[C@@H]1CN([C@@H](C)CO)C(=O)c2cc(NC(=O)CCC(F)(F)F)ccc2O[C@H]1CN(C)C(=O)Nc1cccc2ccccc12`, the cytotoxicity call is “inactive”.

`C[C@H]1CN([C@@H](C)CO)C(=O)c2cccc(NC(=O)Nc3ccc(C(F)(F)F)cc3)c2O[C@@H]1CN(C)Cc1ccc(Cl)c(Cl)c1`: the cytotoxicity call was “active”.

With `COc1ccc(cc1)S(=O)(=O)N1C[C@]2(C1)CN([C@@H](CO)c1c2c2ccc(cc2n1C)OC)C(=O)CN(C)C`, the cytotoxicity call is “inactive”.

As for `C[C@H](CO)N1C[C@H](C)[C@H](CN(C)C(=O)c2ccccc2)OCCCC[C@H](C)Oc2ccc(NS(=O)(=O)c3ccccc3)cc2C1=O`, the cytotoxicity call was “inactive”.

Regarding `C[C@H](CO)N1C[C@H](C)[C@H](CN(C)C(=O)C2CCCCC2)Oc2cc(C#Cc3ccncc3)ccc2S1(=O)=O`, the cytotoxicity call was “inactive”.

As for `CNC[C@H]1OCCCC[C@H](C)Oc2ccc(NC(=O)CCCN(C)C)cc2C(=O)N([C@H](C)CO)C[C@@H]1C`, the cytotoxicity call was “inactive”.

For the compound `C[C@@H]1CN([C@@H](C)CO)C(=O)c2cccc(NS(C)(=O)=O)c2O[C@@H]1CN(C)Cc1ccc2c(c1)OCO2`, the cytotoxicity call is “inactive”.

With `COc1ccc(S(=O)(=O)Nc2ccc3c(c2)C(=O)N([C@@H](C)CO)C[C@@H](C)[C@@H](CN(C)C(=O)NC2CCCCC2)OCCCC[C@H](C)O3)cc1`, the cytotoxicity call was “inactive”.

In the case of `C[C@@H]1CN([C@@H](C)CO)C(=O)c2cc(NS(=O)(=O)c3ccccc3)ccc2O[C@H]1CN(C)Cc1ccc(-c2ccccc2)cc1`, the cytotoxicity call was “inactive”.

For `CN1C(=O)NC2(CCNCC2)C1=O`, the cytotoxicity call was “inactive”.

Consider `C[C@@H]1CN([C@H](C)CO)C(=O)Cc2cc(NS(=O)(=O)c3cccs3)ccc2O[C@H]1CN(C)S(=O)(=O)c1ccc(F)cc1`, for which the cytotoxicity call is “inactive”.

Take `C[C@@H]1CN([C@@H](C)CO)C(=O)c2cccc(NC(=O)C3CCCCC3)c2O[C@H]1CN(C)Cc1ccc(Oc2ccccc2)cc1`: the cytotoxicity call is “inactive”.

For the compound `C[C@H](CO)N1C[C@H](C)[C@H](CN(C)Cc2ccc(Cl)c(Cl)c2)Oc2ccc(NC(=O)Cc3ccccc3)cc2CC1=O`, the cytotoxicity call is “inactive”.

Take `O=C(C[C@H]1C[C@H]2c3cc(NC(=O)c4ccc5c(c4)OCO5)ccc3O[C@H]2[C@@H](CO)O1)NCc1cccnc1`: the cytotoxicity call was “inactive”.

As for `C[C@H]1CCCCO[C@H](CN(C)Cc2ccc(C(F)(F)F)cc2)[C@@H](C)CN([C@@H](C)CO)C(=O)c2cc(NC(=O)Nc3ccc(C(F)(F)F)cc3)ccc2O1`, the cytotoxicity call was “inactive”.

For the compound `C[C@H]1Cc2c(N)nn(C)c2NC1=O`, the cytotoxicity call was “inactive”.

As for `CC(C)NC(=O)Nc1cccc2c1O[C@H](CN(C)Cc1ccc(C(=O)O)cc1)[C@H](C)CN([C@@H](C)CO)C2=O`, the cytotoxicity call was “inactive”.

On to `COc1ccc(NC(=O)Nc2ccc3c(c2)C(=O)N([C@@H](C)CO)C[C@H](C)[C@H](CN(C)Cc2ccc(C(=O)O)cc2)OCCCC[C@@H](C)O3)cc1`, for which the cytotoxicity call was “inactive”.

`COc1ccc2c(c1)/C(=N\O)C(=O)N2`: the cytotoxicity call was “inactive”.

As for `C[C@@H]1CCCCO[C@@H](CN(C)C(=O)NC2CCCCC2)[C@@H](C)CN([C@H](C)CO)C(=O)c2cc(NC(=O)Nc3ccc(C(F)(F)F)cc3)ccc2O1`, the cytotoxicity call was “active”.

`C[C@@H]1CCCCO[C@H](CN(C)Cc2ccc(Cl)c(Cl)c2)[C@@H](C)CN([C@@H](C)CO)C(=O)c2cc(NC(=O)NC3CCCCC3)ccc2O1`: the cytotoxicity call was “active”.

As for `C[C@@H]1CN([C@@H](C)CO)C(=O)c2cccc(NS(=O)(=O)c3ccc(Cl)cc3)c2O[C@H]1CN(C)C(=O)Nc1ccc(C(F)(F)F)cc1`, the cytotoxicity call was “inactive”.

`C[C@H](CO)N1C[C@H](C)[C@H](CN(C)CC2CCOCC2)Oc2ncc(C#Cc3cccc(F)c3)cc2C1=O`: the cytotoxicity call is “inactive”.

Regarding `C[C@@H]1CCCCO[C@@H](CN(C)Cc2ccc(Cl)c(Cl)c2)[C@@H](C)CN([C@@H](C)CO)C(=O)c2cc(NS(=O)(=O)c3ccccc3)ccc2O1`, the cytotoxicity call was “active”.

Take `C[C@@H]1CN([C@H](C)CO)C(=O)c2cc(NC(=O)Cn3cnnn3)ccc2O[C@@H]1CN(C)Cc1ccc(C(F)(F)F)cc1`: the cytotoxicity call was “inactive”.

For the compound `CC(=O)OCC(=O)C1(O)CCC2C3CCC4CC(O)CCC4(C)C3C(=O)CC21C` (stereo unspecified), the cytotoxicity call was “inactive”.

Consider `C[C@@H]1CCCCO[C@@H](CN(C)Cc2ccc(Cl)c(Cl)c2)[C@H](C)CN([C@@H](C)CO)C(=O)c2cc(NC(=O)c3ccccc3)ccc2O1`, for which the cytotoxicity call was “active”.

Turning to `C[C@H](CO)N1C[C@H](C)[C@H](CN(C)S(=O)(=O)c2ccccc2F)Oc2cc(C#Cc3ccccc3)ccc2S1(=O)=O`, the cytotoxicity call was “inactive”.

For the compound `Cc1ncc(NC(=O)c2ccc(CN3CCN(C)CC3)c(C(F)(F)F)c2)cc1Nc1nccc(-c2cccnc2)n1`, the cytotoxicity call is “inactive”.

As to `COc1ccc2nc3cc(Cl)ccc3c(Nc3cc(CN4CCCC4)c(O)c(CN4CCCC4)c3)c2n1.O=P(O)(O)O.O=P(O)(O)O.O=P(O)(O)O.O=P(O)(O)O`, the cytotoxicity call is “inactive”.

Take `C[C@@H]1CCCCO[C@H](CN(C)Cc2ccc(C(F)(F)F)cc2)[C@H](C)CN([C@@H](C)CO)C(=O)c2cc(NC(=O)CCC(F)(F)F)ccc2O1`: the cytotoxicity call was “inactive”.

As to `C[C@@H]1CCCCO[C@@H](CN(C)CC2CC2)[C@H](C)CN([C@H](C)CO)C(=O)c2cc(NC(=O)Nc3ccc(C(F)(F)F)cc3)ccc2O1`, the cytotoxicity call is “inactive”.

Consider `C[C@@H]1CN([C@H](C)CO)C(=O)c2cc(NC(=O)Nc3cccc4ccccc34)ccc2O[C@@H](C)CCCCO[C@@H]1CN(C)S(=O)(=O)c1ccc(F)cc1`, for which the cytotoxicity call is “inactive”.

`C[C@@H]1CN([C@@H](C)CO)C(=O)c2cc(NC(=O)CCCN(C)C)ccc2O[C@@H](C)CCCCO[C@@H]1CN(C)CC1CCCCC1`: the cytotoxicity call is “inactive”.

`COc1cc(/C=C/C(=O)N2CCC=CC2=O)cc(OC)c1OCCOCCOCCOCCC(=O)OC(C)(C)C`: the cytotoxicity call is “active”.

As to `C[C@H](CO)N1C[C@H](C)[C@H](CN(C)S(=O)(=O)c2cn(C)cn2)Oc2ccc(NC(=O)Cc3ccccc3)cc2C1=O`, the cytotoxicity call is “inactive”.

As for `C[C@@H]1CN([C@@H](C)CO)C(=O)c2cccc(NC(=O)c3ccncc3)c2O[C@@H]1CN(C)S(=O)(=O)c1cccs1`, the cytotoxicity call is “inactive”.

Regarding `Cc1ccc(S[C@]2(C(=O)O)CC(=O)N(Cc3ccccc3C(F)(F)F)[C@@H]2c2ccc(CO)cc2)cc1`, the cytotoxicity call was “inactive”.

Regarding `C[C@@H]1CCCCO[C@H](CN(C)Cc2ccc(C(=O)O)cc2)[C@@H](C)CN([C@@H](C)CO)C(=O)c2cc(NC(=O)Nc3cccc4ccccc34)ccc2O1`, the cytotoxicity call was “inactive”.

Take `CC(C)NC(=O)N(C)C[C@H]1Oc2ccc(NC(=O)Cn3cnnn3)cc2CC(=O)N([C@H](C)CO)C[C@@H]1C`: the cytotoxicity call is “inactive”.

Take `COc1ccc(NC(=O)Nc2ccc3c(c2)C(=O)N([C@H](C)CO)C[C@@H](C)[C@H](CN(C)S(=O)(=O)c2ccc(Cl)cc2)OCCCC[C@H](C)O3)cc1`: the cytotoxicity call is “inactive”.

For the compound `CC1COC2=C1C(=O)C(=O)c1c2ccc2c1CCCC2(C)C` (stereo unspecified), the cytotoxicity call is “active”.

As to `CN(C)CCc1cc(Br)c(OCCCNC(=O)/C=C/c2cc(Br)c(OCCN3CCCC3)c(Br)c2)c(Br)c1`, the cytotoxicity call was “active”.

On to `Cc1ccc(S(=O)(=O)N2C[C@@H](O)COC[C@H]3O[C@@H](CC(=O)N[C@@H]4CCN(Cc5ccccc5)C4)CC[C@@H]32)cc1`, for which the cytotoxicity call was “inactive”.

Regarding `C[C@@H]1CN([C@@H](C)CO)C(=O)Cc2cc(NC(=O)Nc3ccccc3)ccc2O[C@@H]1CN(C)Cc1ccc(Cl)c(Cl)c1`, the cytotoxicity call is “active”.

For the compound `Cc1cc(-c2ccc(NN=C3C=Cc4c(S(=O)(=O)O)cc(S(=O)(=O)O)c(N)c4C3=O)c(C)c2)ccc1NN=C1C=Cc2c(S(=O)(=O)O)cc(S(=O)(=O)O)c(N)c2C1=O`, the cytotoxicity call was “inactive”.

Turning to `C=C(NC(=O)C(=C)NC(=O)c1csc(C2=N[C@H]3c4csc(n4)[C@H]4NC(=O)c5csc(n5)[C@H](C(C)(O)[C@@H](C)O)NC(=O)[C@H]5CSC(=N5)C(=CC)NC(=O)[C@H]([C@@H](C)O)NC(=O)c5csc(n5)[C@]3(CC2)NC(=O)[C@H](C)NC(=O)C(=C)NC(=O)[C@H](C)NC(=O)[C@H]([C@H](C)CC)N[C@@H]2C=Cc3c([C@H](C)O)cc(nc3[C@H]2O)C(=O)O[C@@H]4C)n1)C(N)=O` (stereo partly specified), the cytotoxicity call is “active”.

Turning to `C[C@H](CO)N1C[C@H](C)[C@@H](CN(C)Cc2ccccc2)Oc2ccc(NC(=O)Nc3ccc(C(F)(F)F)cc3)cc2CC1=O`, the cytotoxicity call is “active”.

Take `N/C(=N/O)c1cnc2n(c1=O)CCS2`: the cytotoxicity call was “inactive”.

As for `C[C@@H]1CCCCO[C@H](CN(C)C(=O)Nc2cccc3ccccc23)[C@H](C)CN([C@@H](C)CO)C(=O)c2cc(NS(=O)(=O)c3ccc(F)cc3)ccc2O1`, the cytotoxicity call is “inactive”.

For the compound `COc1ccc(C#Cc2ccc3c(c2)[C@]2(C(=O)N3)[C@H](c3ccccc3OCCO)N3[C@H](c4ccccc4)[C@H](c4ccccc4)OC(=O)[C@H]3[C@@H]2C(=O)O)cc1`, the cytotoxicity call is “inactive”.

As for `Cc1cccc2ccccc12`, the cytotoxicity call is “inactive”.

In the case of `O=C(O)[C@H](O)c1ccc(F)cc1`, the cytotoxicity call was “inactive”.

For `COc1ccccc1CNC(=O)C[C@H]1C[C@H]2c3cc(NC(=O)C4CCOCC4)ccc3O[C@H]2[C@@H](CO)O1`, the cytotoxicity call was “inactive”.

Regarding `O=C1OCCN/C1=C/C(=O)c1ccccc1`, the cytotoxicity call is “inactive”.

With `C[C@H](CO)N1C[C@H](C)[C@H](CN(C)C(=O)Nc2cccc3ccccc23)Oc2ccc(NC(=O)Cc3cn(C)c4ccccc34)cc2C1=O`, the cytotoxicity call is “inactive”.

With `COc1ccc(NC(=O)Nc2cccc3c2O[C@@H](CN(C)Cc2ccc(C(F)(F)F)cc2)[C@H](C)CN([C@H](C)CO)C3=O)cc1`, the cytotoxicity call is “inactive”.

With `C[C@H](CO)N1C[C@H](C)[C@H](CN(C)Cc2ccc(C(F)(F)F)cc2)OCCCC[C@H](C)Oc2ccc(NC(=O)Nc3ccc(F)cc3)cc2C1=O`, the cytotoxicity call is “inactive”.

For `C[C@@H]1CCCCO[C@H](CN(C)C(=O)Nc2ccc(F)cc2)[C@@H](C)CN([C@@H](C)CO)C(=O)c2cc(NC(=O)c3ccccc3)ccc2O1`, the cytotoxicity call is “inactive”.

For `C[C@H]1CN([C@@H](C)CO)C(=O)c2cc(NC(=O)CCN3CCOCC3)ccc2O[C@H]1CN(C)S(=O)(=O)c1ccc(F)cc1`, the cytotoxicity call was “inactive”.

On to `C[C@H](CO)N1C[C@H](C)[C@H](CN(C)C(=O)Nc2ccc3c(c2)OCO3)OCCCC[C@H](C)Oc2ccc(NC(=O)NC3CCCCC3)cc2C1=O`, for which the cytotoxicity call was “inactive”.

Regarding `C[C@@H]1CCCCO[C@@H](CN(C)C(=O)C2CCCCC2)[C@@H](C)CN([C@H](C)CO)C(=O)c2cc(NC(=O)Nc3ccc(C(F)(F)F)cc3)ccc2O1`, the cytotoxicity call was “inactive”.

For the compound `C[C@@H]1CCCCO[C@@H](CN(C)Cc2ccc3c(c2)OCO3)[C@@H](C)CN([C@@H](C)CO)C(=O)c2cc(NC(=O)Nc3ccc(C(F)(F)F)cc3)ccc2O1`, the cytotoxicity call is “active”.

With `C[C@H]1CCCCO[C@H](CN(C)C(=O)C2CCCCC2)[C@@H](C)CN([C@@H](C)CO)C(=O)c2cc(NS(=O)(=O)c3ccc(Cl)cc3)ccc2O1`, the cytotoxicity call was “active”.

As to `C[C@@H]1CCCCO[C@H](CN(C)Cc2ccc(C(=O)O)cc2)[C@@H](C)CN([C@H](C)CO)C(=O)c2cc(NS(=O)(=O)c3ccc(Cl)cc3)ccc2O1`, the cytotoxicity call is “inactive”.

Turning to `COc1ccc(NC(=O)Nc2ccc3c(c2)C(=O)N([C@@H](C)CO)C[C@H](C)[C@H](CN(C)Cc2ccc4c(c2)OCO4)OCCCC[C@@H](C)O3)cc1`, the cytotoxicity call was “inactive”.

In the case of `O=C(O)CN(CC(=O)O)Cc1cc2c(-c3ccccc3C(=O)O)c3cc(CN(CC(=O)O)CC(=O)O)c(=O)cc-3oc2cc1O`, the cytotoxicity call is “inactive”.

Regarding `C[C@@H]1CN([C@H](C)CO)C(=O)c2cc(NC(=O)C3CC3)ccc2O[C@H]1CN(C)S(=O)(=O)c1cccs1`, the cytotoxicity call is “inactive”.

For `C[C@H]1CN([C@@H](C)CO)C(=O)Cc2cc(NC(=O)Nc3cccc4ccccc34)ccc2O[C@@H]1CN(C)CC1CCCCC1`, the cytotoxicity call was “active”.

Take `Cc1ccc(S(=O)(=O)N(C)C[C@@H]2OCCCC[C@H](C)Oc3ccc(NC(=O)Nc4ccc(F)cc4)cc3C(=O)N([C@@H](C)CO)C[C@@H]2C)cc1`: the cytotoxicity call is “inactive”.

For `COc1ccc(cc1)S(=O)(=O)N1CC[C@]2(CC1)CN([C@H](CO)c1c2c2ccc(cc2n1C)OC)C(=O)CN(C)C`, the cytotoxicity call is “active”.

With `COC(=O)c1c(CC[C@@H](CO)NC(=O)N[C@H](Cn2cc(Cc3ccccc3)nn2)C(C)C)oc(C(C)=O)c1C(=O)OC`, the cytotoxicity call was “inactive”.

The values are drawn from the antibiotic and cytotoxicity screens of Wong et al. (2023).
